{
  "source": "the supplement of paper PMC10670038",
  "note": "Structures can show the parent of a compound that is named as a salt. ± gives the standard deviation of the averaged measurements. Whole data set: some 2,000 compounds, median “relative cell viability vs DMSO, compound + 0.2 uM CuET” near 1, cut for the lowest 2% near 0.25. Shown is part of a subset that was picked to be rich in the lowest values.",
  "data": [
    {"test_system": "TE10", "test": "relative cell viability vs DMSO, compound + 0.2 uM CuET (fraction); TE10 is an esophageal squamous carcinoma line; higher = less cytotoxic", "details": "2 µM; co-treatment: CuET (bis(diethyldithiocarbamate)copper) 0.2 uM; 48 h", "protocol": "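TE10 ESCC cells (1,000/well, 384-well plates) were treated with Selleck bioactive library compounds at 2 uM combined with 0.2 uM CuET (copper diethyldithiocarbamate) for 48 h. Viability was read by CellTiter-Glo and expressed relative to DMSO wells. Two technical replicates (A, B).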", "values": [
      {"smiles": "CC(C)(C)C(=O)Nc1ccc2c(c1)C(=O)C(=O)c1ccccc1-2", "relative cell viability": "0.026 ± 0.0042"},
      {"smiles": "CC(=O)Nc1ccccc1", "note": "[Acetanilide]", "relative cell viability": "1.018 ± 0.0034"},
      {"smiles": "O=C1c2ccccc2C(=O)c2c1ccc(O)c2O", "note": "[Alizarin]", "relative cell viability": "1.1 ± 0.029"},
      {"smiles": "COc1ccc(OC)c(C2C(C#N)=C(N)Oc3n[nH]c(-c4ccc5ccccc5c4)c32)c1", "note": "(configuration not stated)", "relative cell viability": "1.06 ± 0.048"},
      {"smiles": "CN(c1ccccc1CNc1nc(Nc2ccc3c(c2)CC(=O)N3)ncc1C(F)(F)F)S(C)(=O)=O", "relative cell viability": "0.709 ± 0.029"},
      {"smiles": "Cc1ccc(NC(=O)c2ccc(CN3CCN(C)CC3)cc2)cc1Nc1nccc(-c2cccnc2)n1", "note": "[Imatinib Mesylate (STI571)]", "relative cell viability": "1.43 ± 0.12"},
      {"smiles": "Nc1ccccc1NC(=O)c1ccc(CNC(=O)OCc2cccnc2)cc1", "note": "[Entinostat (MS-275)]", "relative cell viability": "0.321 ± 0.033"},
      {"smiles": "Cc1ccc(NC(=O)c2ccc(CN3CCN(C)CC3)cc2)cc1Nc1nccc(-c2cccnc2)n1", "note": "[Imatinib (STI571)]", "relative cell viability": "1.05 ± 0.1"},
      {"smiles": "Nc1ccccc1NC(=O)c1ccc(CNc2nccc(-c3cccnc3)n2)cc1", "note": "[Mocetinostat (MGCD0103)]", "relative cell viability": "0.249 ± 0.039"},
      {"smiles": "O=C1Cc2c([nH]c3ccc(Br)cc23)-c2ncccc2N1", "note": "[1-Azakenpaullone]", "relative cell viability": "1.17 ± 0.11"},
      {"smiles": "Cc1ccc(-c2csc(NC(=O)c3ccccc3)n2)c(C)c1", "relative cell viability": "1.22 ± 0.19"},
      {"smiles": "Cn1c(Nc2ccc(C(F)(F)F)cc2)nc2cc(Oc3ccnc(-c4ncc(C(F)(F)F)[nH]4)c3)ccc21", "relative cell viability": "0.847 ± 0.035"},
      {"smiles": "CCCc1nc(C)c2c(=O)nc(-c3cc(S(=O)(=O)N4CCN(CC)CC4)ccc3OCC)[nH]n12", "note": "[Vardenafil HCl Trihydrate]", "relative cell viability": "1.1 ± 0.062"},
      {"smiles": "O=C(c1ccc(F)cc1)N1CCCC(c2nc(-c3ccc(F)cc3)no2)C1", "note": "(configuration not stated)", "relative cell viability": "1.12 ± 0.22"},
      {"smiles": "C=CC(=O)N1CC(=Cc2ccc([N+](=O)[O-])cc2)C(=O)C(=Cc2ccc([N+](=O)[O-])cc2)C1", "relative cell viability": "0.126 ± 0.015"},
      {"smiles": "CN1C(C(=O)Nc2ccccn2)=C(O)c2ccccc2S1(=O)=O", "note": "[Piroxicam]", "relative cell viability": "1.02 ± 0.064"},
      {"smiles": "Nc1ccccc1NC(=O)c1cnccn1", "relative cell viability": "1.16 ± 0.018"},
      {"smiles": "CC(C)Oc1ccc2c(=O)c(-c3ccccc3)coc2c1", "note": "[Ipriflavone (Osteofix)]", "relative cell viability": "0.968 ± 0.056"},
      {"smiles": "CCC(=O)OCC(=O)[C@@]1(OC(=O)CC)[C@@H](C)C[C@H]2[C@@H]3CCC4=CC(=O)C=C[C@]4(C)[C@@]3(F)[C@@H](O)C[C@@]21C", "note": "[Betamethasone Dipropionate]", "relative cell viability": "1.05 ± 0.052"},
      {"smiles": "Cc1ccc(S(=O)(=O)C=CC#N)cc1", "relative cell viability": "0.101 ± 0.0039"},
      {"smiles": "CC(C)(C)c1ccc(S(=O)(=O)/C=C/C#N)cc1", "relative cell viability": "0.107 ± 0.0014"},
      {"smiles": "Cc1cc(C)c(-c2csc(NC(=O)c3ccccc3)n2)c(C)c1", "relative cell viability": "1.17 ± 0.069"},
      {"smiles": "O=C(NO)c1ccc(CC(=O)N(CCO)c2ccccc2)cc1", "relative cell viability": "1.056 ± 0.0057"},
      {"smiles": "O=C1NC(=NCc2cccs2)S/C1=C\\c1ccc2ncccc2c1", "relative cell viability": "1.12 ± 0.078"},
      {"smiles": "CC(Oc1cc(-c2cnn(C3CCNCC3)c2)cnc1N)c1c(Cl)ccc(F)c1Cl", "note": "[(S)-crizotinib]", "relative cell viability": "1.12 ± 0.028"},
      {"smiles": "CC(C)(C)C(=O)OCOP(=O)(COCCn1cnc2c(N)ncnc21)OCOC(=O)C(C)(C)C", "note": "[Adefovir Dipivoxil]", "relative cell viability": "1.02 ± 0.035"},
      {"smiles": "Cc1cc(Nc2cc(CN3CCOCC3)c3nc(C)c(Cc4ccc(Cl)cc4F)n3n2)n[nH]1", "relative cell viability": "0.92 ± 0.046"},
      {"smiles": "O=C1C(c2c(O)[nH]c3ccccc23)=Nc2ccccc21", "note": "[Indirubin]", "relative cell viability": "0.978 ± 0.15"},
      {"smiles": "CC(C)C[C@H](NC(=O)CNC(=O)c1cc(Cl)ccc1Cl)B1OC(=O)CC(CC(=O)O)(C(=O)O)O1", "note": "(some centres not stated)", "relative cell viability": "0.818 ± 0.048"},
      {"smiles": "O=C1N=C(O)NC1(c1ccccc1)c1ccccc1", "note": "[Phenytoin sodium]", "relative cell viability": "0.961 ± 0.045"},
      {"smiles": "CCN(CC)Cc1ccc2cc(COC(=O)Nc3ccc(C(=O)NO)cc3)ccc2c1", "note": "[Givinostat (ITF2357)]", "relative cell viability": "0.192 ± 0.018"},
      {"smiles": "CCN(CC)CCNC(=O)c1ccc(N)cc1", "note": "[Procainamide HCl]", "relative cell viability": "0.957 ± 0.026"},
      {"smiles": "COc1ccc(Cn2ccc3ccc(C(=O)NO)cc32)cc1", "relative cell viability": "0.685 ± 0.085"},
      {"smiles": "C=CC(=O)N1CCN(C(=O)CNc2cc(I)c(Cl)cc2O)CC1", "note": "[K-Ras(G12C) inhibitor 12]", "relative cell viability": "1.06 ± 0.13"},
      {"smiles": "C=CC(C)(C)c1cc(C=CC(=O)c2ccc(O)cc2)c(OC)cc1O", "note": "[Licochalcone A]", "relative cell viability": "1.008 ± 0.0053"},
      {"smiles": "CN1CC[C@@H](c2c(O)cc(O)c3c(=O)cc(-c4ccccc4Cl)oc23)[C@@H]1CO", "relative cell viability": "0.7 ± 0.044"},
      {"smiles": "CNC(=O)c1c(F)cccc1Nc1nc(Nc2cc3c(cc2OC)CCN3C(=O)CN(C)C)nc2[nH]ccc12", "relative cell viability": "1.06 ± 0.1"},
      {"smiles": "CC1(C)O[C@@H]2C[C@H]3[C@@H]4CCC5=CC(=O)CC[C@]5(C)[C@@]4(F)[C@@H](O)C[C@]3(C)[C@]2(C(=O)CCl)O1", "note": "[Halcinonide]", "relative cell viability": "0.905 ± 0.0084"},
      {"smiles": "NC(=O)c1ccc(-c2nc(-c3ccc4c(c3)OCCO4)c(-c3ccccn3)[nH]2)cc1", "relative cell viability": "0.996 ± 0.12"},
      {"smiles": "CC(C)N(CCC(=O)c1ccc2ccccc2c1)Cc1ccccc1", "relative cell viability": "0.1814 ± 0.0002"},
      {"smiles": "C/C(=C\\C(=O)Nc1ccccc1C(=O)O)c1ccc2ccccc2c1", "relative cell viability": "1.14 ± 0.058"},
      {"smiles": "CC(COc1ccccc1)N(CCCl)Cc1ccccc1", "note": "(configuration not stated) [Phenoxybenzamine HCl]", "relative cell viability": "1.07 ± 0.07"},
      {"smiles": "Cn1cc(-c2ccc3c(c2)CCN3C(=O)Cc2cccc(C(F)(F)F)c2)c2c(N)ncnc21", "relative cell viability": "0.897 ± 0.087"},
      {"smiles": "CN(C)CCN1C(=O)c2cccc3cc(N)cc(c23)C1=O", "note": "[Amonafide]", "relative cell viability": "1.042 ± 0.0065"},
      {"smiles": "COc1ccc(C2=NC(c3ccc(Cl)cc3)C(c3ccc(Cl)cc3)N2C(=O)N2CCNC(=O)C2)c(OC(C)C)c1", "note": "(configuration not stated) [Nutlin-3b]", "relative cell viability": "1.17 ± 0.094"},
      {"smiles": "COc1ccc(C2=NC(c3ccc(Cl)cc3)C(c3ccc(Cl)cc3)N2C(=O)N2CCNC(=O)C2)c(OC(C)C)c1", "note": "(configuration not stated) [Nutlin-3a]", "relative cell viability": "1.149 ± 0.0057"},
      {"smiles": "O=C(Oc1cc(S(=O)(=O)c2ccccc2)ccc1[N+](=O)[O-])c1ccc(Cl)cc1", "relative cell viability": "1.04 ± 0.07"},
      {"smiles": "COc1cc(-c2cc(-c3ccc(N4CCNCC4)cc3)cnc2C)cc(OC)c1OC", "relative cell viability": "0.87 ± 0.053"},
      {"smiles": "Nc1ccc(-c2ccc3ncc4ccc(=O)n(-c5cccc(C(F)(F)F)c5)c4c3c2)cn1", "note": "[Torin 2]", "relative cell viability": "0.569 ± 0.16"},
      {"smiles": "COc1ccc(-c2ccc3ncc4c(c3c2)n(-c2ccc(N3CCNCC3)c(C(F)(F)F)c2)c(=O)n4C)cn1", "relative cell viability": "0.104 ± 0.0046"},
      {"smiles": "Cc1c(NC(=O)c2ccc(C(C)(C)C)cc2)cccc1-c1cn(C)c(=O)c(Nc2ccc(C(=O)N3CCOCC3)cc2)n1", "relative cell viability": "1.04 ± 0.046"},
      {"smiles": "Cc1ccccc1C(=O)Nc1ccc(C(=O)N2CCCC(O)c3cc(Cl)ccc32)c(C)c1", "note": "(configuration not stated) [Tolvaptan]", "relative cell viability": "1.05 ± 0.075"}
    ]}
  ]
}
